Results reported in ChEMBL document CHEMBL3988442, “University of Dundee, Small-Polar-MMV Screening Library” (2021).
For some assays here: Potency and affinity values are given separately.

What was measured:
Design in all cases: scale not given: direction of the effect not stated beside the values
[1] = target: Protein translocase subunit SecA (Escherichia coli (strain K12)) (UniProt P10408); assay: Assay to Identify E. coli SecA ATPase Inhibitors; assay type: functional; settings: 30 µM
[2] = target: T1, Ubiquitin-activating enzyme e1, putative (Leishmania donovani (strain BPK282A1)) (UniProt E9BSI1); assay: Leishmania donovani Ubiquitin Activating Enzyme (LdE1); assay type: functional; settings: 30 µM
T1 sequence (whole entry): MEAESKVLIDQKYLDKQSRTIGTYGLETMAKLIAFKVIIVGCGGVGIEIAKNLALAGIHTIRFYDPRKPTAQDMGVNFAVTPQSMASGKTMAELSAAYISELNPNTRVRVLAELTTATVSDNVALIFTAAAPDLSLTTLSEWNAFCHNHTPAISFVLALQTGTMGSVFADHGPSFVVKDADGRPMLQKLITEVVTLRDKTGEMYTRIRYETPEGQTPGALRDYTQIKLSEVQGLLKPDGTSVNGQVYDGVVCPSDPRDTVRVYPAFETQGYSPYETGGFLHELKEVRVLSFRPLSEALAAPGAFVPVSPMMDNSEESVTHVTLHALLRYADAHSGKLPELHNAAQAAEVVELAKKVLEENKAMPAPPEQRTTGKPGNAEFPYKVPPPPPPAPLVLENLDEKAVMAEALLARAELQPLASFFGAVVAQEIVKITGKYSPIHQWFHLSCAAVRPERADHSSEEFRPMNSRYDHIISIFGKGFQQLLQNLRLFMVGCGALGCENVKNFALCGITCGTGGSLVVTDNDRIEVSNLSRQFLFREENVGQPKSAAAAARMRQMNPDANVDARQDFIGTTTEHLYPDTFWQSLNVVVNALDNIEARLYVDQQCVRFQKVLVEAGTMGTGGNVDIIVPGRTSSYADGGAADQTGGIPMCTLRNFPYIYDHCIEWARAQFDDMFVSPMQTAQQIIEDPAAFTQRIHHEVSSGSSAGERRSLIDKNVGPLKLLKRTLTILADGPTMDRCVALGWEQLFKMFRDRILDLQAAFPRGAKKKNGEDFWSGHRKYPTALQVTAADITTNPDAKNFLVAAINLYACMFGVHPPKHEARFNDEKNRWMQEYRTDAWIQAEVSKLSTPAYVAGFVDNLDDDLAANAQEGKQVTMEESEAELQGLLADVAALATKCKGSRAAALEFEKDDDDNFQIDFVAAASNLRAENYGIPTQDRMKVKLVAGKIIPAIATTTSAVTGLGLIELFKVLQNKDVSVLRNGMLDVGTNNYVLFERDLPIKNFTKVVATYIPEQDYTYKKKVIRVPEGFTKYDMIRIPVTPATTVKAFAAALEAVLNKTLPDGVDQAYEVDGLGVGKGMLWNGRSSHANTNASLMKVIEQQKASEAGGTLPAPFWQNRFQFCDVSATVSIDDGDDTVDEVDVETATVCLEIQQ

[3] = target: AMP-activated protein kinase, AMPK (Homo sapiens) (UniProt P54646+O43741+P54619+Q9UGJ0+Q9Y478+Q13131+Q9UGI9); assay: AMP-dependent Kinase enzyme assay. An in vitro enzyme assay that detects ADP turnover that is directly proportional to AMPK activity. This uses naive AMPK that is activated during the assay with MK-8722; assay type: functional; settings: 30 µM
[4] = target: Sialic acid-binding Ig-like lectin 9 (Homo sapiens) (UniProt Q9Y336); assay: Hs-Siglec9 ALPHAscreen SOP 20170721; settings: 10 µM
Chain of Sialic acid-binding Ig-like lectin 9 (Homo sapiens) (Q9Y336 whole entry): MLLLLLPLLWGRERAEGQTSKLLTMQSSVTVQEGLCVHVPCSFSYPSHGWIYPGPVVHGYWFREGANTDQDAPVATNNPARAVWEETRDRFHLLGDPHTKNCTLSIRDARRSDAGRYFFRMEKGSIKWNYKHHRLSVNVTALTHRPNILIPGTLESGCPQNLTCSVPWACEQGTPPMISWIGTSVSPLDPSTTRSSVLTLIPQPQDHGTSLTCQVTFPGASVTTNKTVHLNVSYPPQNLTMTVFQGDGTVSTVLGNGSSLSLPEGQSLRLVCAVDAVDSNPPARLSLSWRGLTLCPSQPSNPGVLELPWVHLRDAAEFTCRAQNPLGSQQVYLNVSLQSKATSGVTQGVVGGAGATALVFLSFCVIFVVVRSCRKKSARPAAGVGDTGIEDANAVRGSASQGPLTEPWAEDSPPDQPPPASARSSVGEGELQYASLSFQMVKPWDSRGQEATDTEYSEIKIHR

Trypanosoma cruzi = assay: Trypanosoma cruzi phosphomannomutase and mannose-1-phosphate guanylyltransferase assay; assay type: functional; settings: 10 µM
[5] = target: T2, Arginase-2, mitochondrial (Homo sapiens) (UniProt P78540); assay: in vitro enzyme assay to detect the production of urea directly proportional to the activity of Arginase II; assay type: functional; settings: 33.3 µM; note: in the data most compounds retested in dose-response had high values
T2 sequence (whole entry): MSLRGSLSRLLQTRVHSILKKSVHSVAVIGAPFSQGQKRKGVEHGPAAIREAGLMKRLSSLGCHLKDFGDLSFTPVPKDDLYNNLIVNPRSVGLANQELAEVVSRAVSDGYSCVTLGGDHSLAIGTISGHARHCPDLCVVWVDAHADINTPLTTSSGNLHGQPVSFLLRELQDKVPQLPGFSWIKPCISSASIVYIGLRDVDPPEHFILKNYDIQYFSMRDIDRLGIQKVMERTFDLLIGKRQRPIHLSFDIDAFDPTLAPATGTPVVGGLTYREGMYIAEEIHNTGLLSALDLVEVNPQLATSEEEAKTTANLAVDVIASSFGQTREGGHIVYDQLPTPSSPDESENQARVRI

[6] = target: T3, Proteasome subunit beta (Trypanosoma cruzi) (UniProt O96673); assay: Trypanosoma cruzi proteasome chymotrypsin-like activity (TcProtChymo) assay.; note: in the data most compounds retested in dose-response had high values; assay type: functional; settings: 9.37 µM
T3 sequence (whole entry): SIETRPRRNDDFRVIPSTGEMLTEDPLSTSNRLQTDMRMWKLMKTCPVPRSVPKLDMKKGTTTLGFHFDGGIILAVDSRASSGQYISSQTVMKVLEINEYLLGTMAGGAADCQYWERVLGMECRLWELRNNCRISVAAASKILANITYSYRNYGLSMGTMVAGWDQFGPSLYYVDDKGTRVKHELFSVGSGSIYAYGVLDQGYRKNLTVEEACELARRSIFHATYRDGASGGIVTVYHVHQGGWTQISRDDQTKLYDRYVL

Homo sapiens = species on record: Homo sapiens; assay: To identify inhibition of the IFN signalling (Jak-Stat) pathway via expression of an eGFP reporter gene under the control of an IFN-stimulated response element (ISRE) containing MxA promoter.; assay type: functional; settings: 30 µM
[7] = target: T4, Tyrosyl-tRNA synthetase, putative (Trypanosoma cruzi (strain CL Brener)) (UniProt Q4DSP6); assay: Trypanosoma cruzi tyrosyl tRNA synthetase (TcYRS) _High Tyrosine SOP; assay type: functional; settings: 30 µM; note: in the data most compounds retested in dose-response had high values
T4 sequence (whole entry): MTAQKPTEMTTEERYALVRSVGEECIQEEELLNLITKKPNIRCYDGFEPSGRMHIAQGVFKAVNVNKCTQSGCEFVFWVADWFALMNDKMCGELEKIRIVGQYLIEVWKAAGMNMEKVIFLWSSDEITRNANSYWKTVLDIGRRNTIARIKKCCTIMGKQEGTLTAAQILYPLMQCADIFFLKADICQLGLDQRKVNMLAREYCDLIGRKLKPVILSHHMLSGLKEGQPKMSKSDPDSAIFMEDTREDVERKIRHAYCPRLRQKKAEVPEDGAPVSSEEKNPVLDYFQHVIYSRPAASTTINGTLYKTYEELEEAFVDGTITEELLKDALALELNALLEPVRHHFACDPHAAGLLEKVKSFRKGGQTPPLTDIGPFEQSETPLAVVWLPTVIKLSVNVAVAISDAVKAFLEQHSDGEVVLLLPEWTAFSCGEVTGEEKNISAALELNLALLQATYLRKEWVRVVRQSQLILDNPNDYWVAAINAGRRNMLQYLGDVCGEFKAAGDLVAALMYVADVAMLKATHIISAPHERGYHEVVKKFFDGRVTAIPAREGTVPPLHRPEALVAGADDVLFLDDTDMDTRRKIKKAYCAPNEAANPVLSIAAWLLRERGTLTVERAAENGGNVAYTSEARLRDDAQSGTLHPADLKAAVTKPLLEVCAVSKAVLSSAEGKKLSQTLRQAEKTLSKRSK

[8] = target: T4, Tyrosyl-tRNA synthetase, putative (Trypanosoma cruzi (strain CL Brener)); assay: Trypanosoma cruzi tyrosyl tRNA synthetase (TcYRS) SOP; assay type: functional; settings: 30 µM
[9] = target: Chromo domain-containing protein 1 (Saccharomyces cerevisiae (strain ATCC 204508 / S288c) (Baker's yeast)) (UniProt P32657); assay: ScCHD-1 Enzyme Inhibition Assay; assay type: functional; settings: 30 µM; note: in the data most compounds retested in dose-response had high values
Chain of Chromo domain-containing protein 1 (Saccharomyces cerevisiae (strain ATCC 204508 / S288c) (Baker's yeast)) (P32657 whole entry, the tested form may be a part): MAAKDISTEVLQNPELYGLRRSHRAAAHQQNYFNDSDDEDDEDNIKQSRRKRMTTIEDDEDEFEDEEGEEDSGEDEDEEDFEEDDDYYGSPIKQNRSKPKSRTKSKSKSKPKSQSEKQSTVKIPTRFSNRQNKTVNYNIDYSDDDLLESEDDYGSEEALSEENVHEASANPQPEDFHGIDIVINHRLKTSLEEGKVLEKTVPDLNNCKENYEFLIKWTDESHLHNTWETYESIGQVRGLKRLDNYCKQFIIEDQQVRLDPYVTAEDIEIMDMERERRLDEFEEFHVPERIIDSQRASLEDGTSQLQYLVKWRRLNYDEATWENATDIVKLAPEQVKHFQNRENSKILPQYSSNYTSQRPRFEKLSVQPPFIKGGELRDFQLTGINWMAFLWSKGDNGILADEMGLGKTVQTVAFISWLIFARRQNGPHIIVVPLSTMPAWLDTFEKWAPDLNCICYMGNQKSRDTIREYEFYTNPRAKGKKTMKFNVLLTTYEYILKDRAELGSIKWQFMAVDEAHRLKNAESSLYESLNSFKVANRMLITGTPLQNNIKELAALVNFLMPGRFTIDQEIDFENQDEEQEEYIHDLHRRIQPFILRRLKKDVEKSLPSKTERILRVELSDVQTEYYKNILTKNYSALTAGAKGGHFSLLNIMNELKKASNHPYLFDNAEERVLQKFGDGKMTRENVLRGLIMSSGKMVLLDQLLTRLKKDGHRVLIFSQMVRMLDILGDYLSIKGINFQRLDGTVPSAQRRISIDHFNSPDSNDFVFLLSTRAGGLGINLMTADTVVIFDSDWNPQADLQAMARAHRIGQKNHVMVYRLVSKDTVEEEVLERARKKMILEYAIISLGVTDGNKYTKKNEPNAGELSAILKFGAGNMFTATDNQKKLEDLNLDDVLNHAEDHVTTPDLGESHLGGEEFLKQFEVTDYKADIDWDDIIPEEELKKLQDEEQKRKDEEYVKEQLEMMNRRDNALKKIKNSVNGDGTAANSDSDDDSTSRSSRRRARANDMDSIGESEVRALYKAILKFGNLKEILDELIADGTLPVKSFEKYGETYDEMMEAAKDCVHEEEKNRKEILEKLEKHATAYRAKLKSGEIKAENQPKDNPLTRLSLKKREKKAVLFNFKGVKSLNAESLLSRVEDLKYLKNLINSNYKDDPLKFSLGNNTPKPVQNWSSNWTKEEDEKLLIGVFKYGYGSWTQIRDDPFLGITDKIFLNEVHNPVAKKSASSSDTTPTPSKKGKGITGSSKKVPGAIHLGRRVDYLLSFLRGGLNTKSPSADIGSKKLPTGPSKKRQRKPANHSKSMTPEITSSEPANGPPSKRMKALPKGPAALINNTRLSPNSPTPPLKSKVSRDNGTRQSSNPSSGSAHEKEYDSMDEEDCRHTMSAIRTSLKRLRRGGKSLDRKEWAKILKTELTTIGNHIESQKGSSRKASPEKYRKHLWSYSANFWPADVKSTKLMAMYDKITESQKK

Chain of Protein translocase subunit SecA (Escherichia coli (strain K12)) (P10408 whole entry): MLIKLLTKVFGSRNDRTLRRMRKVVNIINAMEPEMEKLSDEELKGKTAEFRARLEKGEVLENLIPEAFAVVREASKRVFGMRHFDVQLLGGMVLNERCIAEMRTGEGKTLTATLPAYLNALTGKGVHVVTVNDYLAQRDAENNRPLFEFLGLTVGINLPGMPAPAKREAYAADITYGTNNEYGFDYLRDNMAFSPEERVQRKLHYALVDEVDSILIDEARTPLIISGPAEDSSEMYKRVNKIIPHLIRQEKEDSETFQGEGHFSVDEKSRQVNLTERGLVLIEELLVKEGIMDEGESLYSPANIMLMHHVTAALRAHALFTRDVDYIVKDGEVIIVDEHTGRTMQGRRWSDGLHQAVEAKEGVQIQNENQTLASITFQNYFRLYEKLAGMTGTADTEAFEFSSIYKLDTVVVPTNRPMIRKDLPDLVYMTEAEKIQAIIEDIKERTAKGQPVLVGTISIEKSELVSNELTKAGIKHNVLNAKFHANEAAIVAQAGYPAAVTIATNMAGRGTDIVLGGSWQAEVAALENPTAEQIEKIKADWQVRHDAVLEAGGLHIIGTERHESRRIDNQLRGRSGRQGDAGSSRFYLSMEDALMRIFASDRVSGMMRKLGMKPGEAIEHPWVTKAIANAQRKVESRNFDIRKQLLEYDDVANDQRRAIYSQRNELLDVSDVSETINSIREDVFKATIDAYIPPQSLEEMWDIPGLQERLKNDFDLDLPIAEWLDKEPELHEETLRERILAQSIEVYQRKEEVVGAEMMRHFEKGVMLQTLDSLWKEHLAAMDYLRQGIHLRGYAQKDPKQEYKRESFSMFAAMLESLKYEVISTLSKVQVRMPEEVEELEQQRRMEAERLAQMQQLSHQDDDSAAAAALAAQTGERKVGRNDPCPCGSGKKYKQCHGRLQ

| SMILES | Percent Effect [1] [%] | Percent Effect [2] [%] | Percent Effect [3] [%] | Percent Effect [4] [%] | Percent Effect (Trypanosoma cruzi) [%] | Percent Effect [5] [%] | Percent Effect [6] [%] | Percent Effect (Homo sapiens) [%] | Percent Effect [7] [%] | Percent Effect [8] [%] | Percent Effect [9] [%] |
| --- | --- | --- | --- | --- | --- | --- | --- | --- | --- | --- | --- |
| CN(Cc1ccsc1)C(=O)c1cccc(F)c1 | -5.35 | 20.8 | 1.32 | 3.27 | -2.06 | -1.07 | 5.74 | 9.71 | 3.88 | 19.5 | -9.1 |
| c1cnnc(N2CCCC2CNCc2cnc(N3CCCC3)nc2)c1 (configuration not stated) | 0.488 | -1.27 | 13.5 | 6.03 | 1.33 | 2.8 | 4.8 | 16.1 | 5.21 | 0 | -7.82 |
| Cc1cc(C)n(C2CCCN(C(=O)CCCNc3ncccn3)C2)n1 (configuration not stated) | -6.94 | 13.9 | -2.21 | -4.67 | 3.38 | 2.8 | 10.6 | -0.293 | 4.17 | 20.2 | -26.7 |
| Cc1cc(CN2CCCC2c2noc(C3CC3)n2)c2ccccc2n1 (configuration not stated) | 1.53 | -16.2 | -1.25 | 5.64 | -1.39 | 9.8 | -4.49 | 94.8 | 11.9 | 3.66 | 12.8 |
| Cc1ccc(=O)n(CC2(O)CCN(Cc3ccsc3)CC2)n1 | 1.03 | 1.35 | 9.78 | -1.02 | -4.74 | 3.02 | 12.9 | 2.32 | 7.53 | 9.09 | -6.08 |
| O=C(Cc1ccccc1F)N1CCN(C(=O)c2ccoc2)CC1 | -1.97 | 7.89 | 7.43 | -1.79 | -2.04 | -23.7 | 22.5 | -4.65 | 9.57 | 18.2 | -2.49 |
| CSCCCN1CCn2nc(CNC(C)=O)cc2C1 | -4.2 | 0 | 6.86 | 4.06 | -7.05 | -0.455 | 8.16 | 27.3 | -1.07 | -2.5 | -4.5 |
| CCOc1nnc(CNC2CCCN(c3ccc(C)nn3)C2)s1 (configuration not stated) | -2.75 | 13.5 | -13.2 | -9.51 | 6.89 | -8.02 | 15.1 | 18.7 | 5.42 | 23.5 | -2.87 |
| CCCc1cc(C(=O)N(C)Cc2cccc3ncccc23)n(C)n1 | -4.03 | 15.6 | 2.46 | 20.3 | 3.25 | -19.3 | 14.6 | 36.1 | 7.53 | 18.5 | -8.05 |
| COCC(O)CNC(=O)c1coc(COc2ccc3sc(C)nc3c2)n1 (configuration not stated) | -0.0441 | 5.48 | 3.03 | 0.244 | -7.25 | 5.46 | 14.7 | 44.1 | 5.38 | 15 | -1.23 |
| CN(Cc1ccsc1)C(=O)Nc1cccnc1N1CCCC1 | -9.81 | 7.89 | -31.4 | -9.07 | -7.38 | 0.719 | 2.62 | 6.49 | -1.48 | 3.7 | -2.06 |
| Cn1nccc1C(=O)N1CCOC(Cc2cccc(C(F)(F)F)c2)C1 (configuration not stated) | -6 | 0 | 0.696 | -3.79 | -3.99 | -0.521 | 4.18 | 12.7 | 3.83 | 3.7 | 2.23 |
| Cc1cc(C2CCCN(C(=O)CN3CCN(C)CC3)C2)n[nH]1 (configuration not stated) | -0.557 | 13.5 | -4.16 | 2.41 | 2.32 | -4.25 | 16.9 | 16.2 | 6.93 | 18.3 | -5.49 |
| CC(NC(=O)N(C)Cc1ccsc1)c1ccc2c(c1)OCO2 (configuration not stated) | -2.79 | 10.5 | 5 | 4.83 | 9.59 | -4.21 | 11 | 1.31 | 4.41 | 19.5 | -8.55 |
| CCCc1nc(C(C)(C)NC(=O)C2CC(=O)N(CC3CC3)C2)no1 (configuration not stated) | -3.09 | 10.8 | -4.68 | -4.84 | -6.78 | 2.4 | -5.75 | 14.8 | 2.97 | 11 | 5.6 |
| COCCc1noc(CN2CCN(CC(O)c3ccccc3)CC2)n1 (configuration not stated) | -7.76 | 6.33 | 4.46 | -0.576 | -1.54 | 1.07 | 6.69 | 12 | 11.5 | 10.1 | -14.9 |
| C[S+]([O-])c1nncn1CC(=O)c1cccc(Cl)c1 (configuration not stated) | -7.89 | 16.2 | -4.48 | 23.3 | 6.16 | 3.72 | 10.4 | -1.98 | 5.38 | 8.64 | -6.7 |
| O=C(Cn1ccc2sccc2c1=O)NCc1ccc2c(c1)OCO2 | -3.35 | 5.2 | 2.53 | 0.145 | -5.62 | 4.52 | 4.53 | 1.29 | 5.29 | 11.5 | -2.27 |
| CN(Cc1ccco1)Cc1ccccc1CNC(=O)c1ccncc1 | -4.48 | 5.41 | 13.1 | 4.84 | 0.386 | 0 | 12.8 | -3.63 | 2.65 | 4.88 | -2.3 |
| CC1CN(CC(=O)Nc2cccnc2)CCN1c1nccs1 (configuration not stated) | -0.157 | 2.7 | -1.61 | 7.17 | -0.464 | 3.14 | 1.26 | 27.8 | 1.98 | -1.22 | 13.7 |
| Cc1cccc(NC2CCN(C(=O)Nc3cccc4[nH]ccc34)CC2)n1 | -6.98 | 17.7 | -19.6 | 10.2 | 6.7 | -7.22 | 3.85 | -7.19 | 4.43 | 16.5 | -8.65 |
| Cc1cnc(N2CCC3(CCCN(c4ccc(C)nn4)C3)C2)nc1 (configuration not stated) | 1.3 | 11 | 1.6 | 7.43 | -6.35 | -21.6 | 13.1 | 33.6 | 6.25 | 13.6 | -5.51 |
